# High-throughput results deposited in PubChem BioAssay by several laboratories.
# Yp Topo-I inh: inhibitors of Yersinia pestis topoisomerase I. Y. pestis Topo-I cleavage product accumulation, plate reader. activity, % at 10 µM. actives 0.064% (n = 360,000); in the data active = activity above about 50%, passing the limit was not always enough
# GDH-TPI counter-1: inhibits GDH-TPI coupling enzymes, artifact for Mtb FBA screen | inhibition, % at 4.8 µM | GDH-TPI coupled enzyme counterscreen, NADH absorbance | AID 588335 | actives 1.2% (n = 360,000); in the data active = inhibition above about 30%;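 also: 0% = DMSO wells and 100% = wells lacking the enzyme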
# Mtb hypoxia rep: inhibitors of hypoxia-regulated fluorescent reporter in Mycobacterium tuberculosis. actives 0.1% (n = 300,000). M. tuberculosis hypoxia-regulated fluorescent reporter, fluorescence. AID 1159583. fluorescence inhibition, % (concentration not given with the values); in the data active = fluorescence inhibition mostly above about 23%, no sharp cut-off; inactive = mostly below about 17%
# PrP UTR inh: suppresses PrP 5' UTR mRNA reporter expression. actives 0.35% (n = 340,000). cell-based PrP 5' UTR mRNA reporter, plate reader. inhibition, % (test concentration not listed); in the data active = inhibition above about 52%; also: 0 = median of the neutral control wells
# PrPC TRFRET: inhibitors of human cell surface prion protein PrPC; P04156; TR-FRET read-out; inhibition, % at 13.8 µM; actives 0.43% (n = 370,000); AID 720596; in the data active = inhibition above about 24%; also: 0% = median of the test wells and 100% = reference compound wells
# FBA Mtb inh: Mtb fructose-bisphosphate aldolase inhibition; P9WQA3; purified M. tuberculosis FBA, fluorescence read-out; inhibition, % at 1 µM; actives 2.3% (n = 360,000); AID 588726;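 also: 0% = vehicle and 100% = reference inhibitor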
# Target sequence (P9WQA3 whole entry, looked up): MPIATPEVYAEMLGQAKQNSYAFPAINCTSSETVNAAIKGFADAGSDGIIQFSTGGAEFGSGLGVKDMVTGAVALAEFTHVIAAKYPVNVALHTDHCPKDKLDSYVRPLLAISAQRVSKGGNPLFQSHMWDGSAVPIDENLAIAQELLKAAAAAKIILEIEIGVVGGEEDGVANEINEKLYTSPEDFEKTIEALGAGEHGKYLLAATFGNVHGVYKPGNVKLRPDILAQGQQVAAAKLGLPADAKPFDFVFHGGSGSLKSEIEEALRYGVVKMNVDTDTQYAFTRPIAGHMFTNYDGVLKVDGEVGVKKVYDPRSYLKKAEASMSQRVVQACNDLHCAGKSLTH
# Mtb FBA confirm: confirmation of M. tuberculosis fructose-bisphosphate aldolase inhibitors; shares compounds with FBA Mtb inh; purified M. tuberculosis FBA, fluorescence read-out; inhibition, % at 1 µM; actives 78% (n = 5,600);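 also: 0% = vehicle wells and 100% = reference inhibitor wells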
# GDH-TPI counter-2: counter-screen for M. tuberculosis FBA inhibitors: GDH-TPI coupled enzyme inhibition. AID 652141. shares compounds with FBA Mtb inh. actives 81% (n = 5,600). inhibition, % at 1 µM. GDH-TPI coupled enzyme counterscreen, fluorescence; in the data active = inhibition above about 10%
# GDH-TPI DR: counter-screen for M. tuberculosis FBA inhibitors: GDH-TPI dose response | shares compounds with FBA Mtb inh | GDH-TPI coupled enzyme assay, fluorescence, artifact counterscreen | IC50, µM | actives 79% (n = 170); call rule not given here
# Active calls of the source: *; . = no result given; + = active, no number. An excerpt weighted towards active compounds, which were near 3.8% of everything screened. Rule as the data show it, unless noted: active = inhibition above about 27%; inactive = the rest.
SMILES,Yp Topo-I inh,GDH-TPI counter-1,Mtb hypoxia rep,PrP UTR inh,PrPC TRFRET,FBA Mtb inh,Mtb FBA confirm,GDH-TPI counter-2,others
CCOc1ccc(NN=C(C#N)C(N)=O)cc1,.,.,19,.,.,.,.,.,
COC(=O)C1=C(c2ccc(C(C)=O)cc2)CC2CCC1N2C (stereo unspecified),.,.,10,.,.,.,.,.,
Cc1cccc(OCC(=O)NCC(=O)NN=Cc2cccs2)c1,.,.,7,.,.,.,.,.,
Cc1nnc(C)n1N1C(=O)c2cccc3cccc(c23)C1=O,2,24,1,-18,-15,62*,17,10*,
c1ccc(-c2noc(-c3cccc4ccccc34)n2)nc1,32,-4,.,-26,-5,46*,+,+,
COc1ccc(C2CC=C(C(=O)O)C(c3ccc(F)cc3)N2S(=O)(=O)c2ccccc2C)cc1 (stereo unspecified),.,.,7,.,.,.,.,.,
CCc1ccc(C(C)=NNC(=O)c2ccccn2)cc1,.,.,-5,.,.,.,.,.,
COc1cc(N2CN=c3sc(=Cc4ccccn4)c(=O)n3C2)cc(OC)c1OC,.,.,7,.,.,.,.,.,
CC(Oc1ccc2c(-c3ccccc3)cc(=O)oc2c1)C(=O)NCc1ccccn1 (stereo unspecified),12,28,.,-8,-5,6,.,.,
Oc1ccc(CN2CCCCC2)nc1-c1ccccc1,1,3,4,-12,-6,87*,16,0,GDH-TPI DR=5.3*
COc1ccc2cc(C(=O)C3CCCN(C(=O)c4csnn4)C3)ccc2c1 (stereo unspecified),-2,26,6,-13,2,96*,44*,35*,
Cc1coc2c1c(C)cc1oc(=O)c(CC(=O)NCCCN3CCCC3=O)c(C)c12,24,21,.,-24,-7,66*,13,0,GDH-TPI DR=2.3*
O=C(NC1=C(Nc2ccc(Cl)cc2)C(=O)c2ccccc2C1=O)c1ccccc1,-7,2,.,-11,5,-1,.,.,
CCOC(=O)C=CC1CC2(CCO1)SCCCS2 (stereo unspecified),.,.,10,.,.,.,.,.,
O=C(N/N=C/c1ccc([N+](=O)[O-])o1)C(=O)Nc1ccc(C(=O)O)cc1,-3,24,.,-1,3,-3,.,.,
O=C(CNc1ccccc1C(=O)O)c1ccccc1,-1,2,16,-22,1,28*,34*,32*,
COc1ccc(C2CC(c3cccc(Br)c3)=NN2c2ccc(S(N)(=O)=O)cc2)cc1 (stereo unspecified),-8,15,-2,-3,1,102*,42*,31*,
O=C(Nc1ccc2oc(-c3cccnc3)nc2c1)c1ccco1,-7,4,13,-48,2,29*,-2,-6,
CCCCCCCC[n+]1cccc2c3ccccc3ccc21,25,-3,8,8,6,67*,65*,42*,
COc1ccc2[nH]c3c(NCCN(C(C)C)C(C)C)ncnc3c2c1,1,2,7,-75,-11,54*,+,184*,
C#Cc1ccc(C2C=C(C(=O)NCc3ccccc3)OC(OCC)C2CCCO)cc1 (stereo unspecified),.,.,9,.,.,.,.,.,
Cc1ccc2nc(NC(=O)c3cccs3)sc2c1,9,21,-4,-18,7,4,.,.,
O=C(Cc1ccccc1)Nc1cccc(-c2nnc(-c3ccco3)o2)c1,5,5,.,5,-6,32*,38*,35*,
CCOc1c2ccc(C(=O)NCc3ccc(C(F)(F)F)cc3C(F)(F)F)cc2nn1C,2,3,5,-50,13,60*,127*,104*,
CCc1ccc2oc(-c3ccc(NC(C)=O)cc3)nc2c1,24,-5,12,-45,10,69*,181*,126*,
SMILES,Yp Topo-I inh,GDH-TPI counter-1,Mtb hypoxia rep,PrP UTR inh,PrPC TRFRET,FBA Mtb inh,Mtb FBA confirm,GDH-TPI counter-2,others
COc1ccc(NC(=O)c2c(N)no[n+]2[O-])c(OC)c1,1,3,14,-9,0,1,.,.,
COc1ccc(-c2oc3ccccc3c(=O)c2OCC(=O)O)cc1,7,35*,2,-14,2,98*,+,163*,
Cc1cccc(NS(=O)(=O)c2ccccc2)n1,4,2,6,-27,-5,29*,69*,59*,
NC(=O)c1ccc(NCCc2ccccc2)c([N+](=O)[O-])c1,0,-2,7,-10,-36,-5,.,.,
Cc1oncc1C(=O)Nc1ccc2ccccc2c1,6,-3,6,-19,9,-1,.,.,
CNc1ccccc1C(=O)OCC(=O)N1CCc2ccccc2C1,10,12,.,.,-4,63*,8,7,
COC(=O)CN(c1ccc2c(c1)OCCO2)S(=O)(=O)c1ccccc1,-1,1,.,-21,8,37*,12,-1,GDH-TPI DR=>10
CCOC(=O)Cc1c(C)c2ccc(N(CC)CC)cc2oc1=O,-2,9,6,-18,-10,93*,58*,51*,
CCOC(=O)C1CCN(C(=O)c2cc3cc4ccc(OC)cc4nc3o2)CC1,4,24,10,-46,-11,106*,25,17*,
CC1(CCc2ccc3c(c2)OCO3)NC(=O)c2ccccc2N1 (stereo unspecified),8,-4,6,-16,3,50*,150*,114*,
CSc1ccc(C=NNC(=O)c2cccc(Cl)c2)cc1,.,.,5,.,.,.,.,.,
COc1ccccc1Cc1c(-c2ccc(OC)c(OC)c2)nc2ccc(C)cn12,.,.,.,.,-6,45*,119*,94*,
COc1ccc2nc3c(cc2c1)c(NC(=O)C1CCCO1)nn3CC(C)C (stereo unspecified),1,12,.,-20,-12,39*,-1,-3,
COc1ccc(Cn2nnnc2C(CC(C)C)N2CCN(c3ccccc3)CC2)cc1 (stereo unspecified),2,4,.,0,-3,55*,23,9,GDH-TPI DR=>10
O=C(O)CN(c1ccc2c(c1)OCCO2)S(=O)(=O)c1ccccc1,1,3,.,-29,-5,17,.,.,
Cc1cc(NCCCO)n2nc(-c3cccs3)cc2n1,-8,0,6,-19,1,33*,68*,56*,
Cc1nn(-c2cccc(C(F)(F)F)c2)c(Cl)c1C=NNc1cccc(C(=O)O)c1,.,.,5,.,.,.,.,.,
Cc1ccc(C2CC(c3ccccc3)=NN2c2ccccc2)o1 (stereo unspecified),10,6,1,-43,-4,43*,15,8,GDH-TPI DR=1.3*
